# In ChEMBL document CHEMBL3988442, “University of Dundee, Small-Polar-MMV Screening Library” (2021):
# Among all 48,000 compounds or so, about 13,000 (27%) showed an effect of 50% or more. Some of the results follow.
# Test system: Wolbachia pipientis
# Test: Anti-Wolbachia Cell-Based Screen
# Assay type: functional
# Set-up: scale not given: in the data most compounds retested in dose-response had high values
# Conditions: 5 µM
row,SMILES,Percent Effect [%]
1,CCN(CC(F)(F)F)C(=O)C1CCCN(Cc2ccccn2)C1 (centres undefined),10.59
2,Cc1ncsc1C(=O)N1CCC(c2ccc3c(NC(C)C)n[nH]c3n2)C1 (centres undefined),170.9
3,CN(Cc1nc(-c2cccnc2)no1)C(=O)c1c2c(nn1C)CCCC2,-6.1
4,OC(CN1CCN(c2ncccn2)CC1)c1cccc(F)c1 (centres undefined),-12.81
5,O=C(NCC(O)Cc1ccccc1)c1ccc2[nH]c(=O)[nH]c2c1 (centres undefined),124
6,COCCN1CC(Nc2nc(C3CCCC3)nc3c2cnn3C)CC1=O (centres undefined),-0.7638
7,N#Cc1ccc(CNC(=O)NC2CCN(CC(F)F)CC2)cc1,3.671
8,CCn1ncc2c1C(COC)CN(Cc1ccco1)C2 (centres undefined),102.5
9,Cc1cccc(C(=O)N2CCC3(CC2)CC(c2ccccc2)C(=O)N3)c1 (centres undefined),-4.545
10,CNC(=O)c1cc2c(nc1NCC1CC1)CCN(S(=O)(=O)C1CC1)CC2,20.95
11,COCCc1ncc(CN2CCC(Oc3ccccc3C)CC2)cn1,2.53
12,N#Cc1cccc(NS(=O)(=O)c2ccc(C(=O)O)cc2F)c1,100.6
13,O=C(C1CC(F)(F)C1)N1CC[C@H]2OCC[C@@]2(COCC2CC2)C1,-8.729
14,CNCc1cc(F)ccc1Oc1ccc(Cl)cc1,118.2
15,CN(c1ccc(CNC(=O)c2c[nH]c(=O)c(Cl)c2)cc1)C1CCCCC1,0.5041
16,CC(C)NC(=O)c1cc2c(nc1N(C)C)CCN(S(=O)(=O)C1CC1)CC2,-5.433
17,Cn1cccc1C(=O)N1CC[C@H]2[C@H]1CCN2CC1CC1.O=C(O)C(F)(F)F,2.648
18,COc1ccccc1CC(=O)N1CCC(NCc2cc[nH]c2)CC1,5.746
19,CCn1cc(C(=O)NCC(C)(CC)N2CCOCC2)c2ccccc21 (centres undefined),6.626
20,O=C(C1CCC1)N1CCN(Cc2ccccc2F)[C@H]2CS(=O)(=O)C[C@H]21,4.948
21,Cc1cc(C(=O)NCCN2CCN(S(C)(=O)=O)CC2)no1.Cl,11.14
22,COCCN1CCO[C@@H]2CN(C(=O)NCc3cccnc3)CC[C@@H]2C1.O=C(O)C(F)(F)F.O=C(O)C(F)(F)F,-7.719
23,CC(C)S(=O)(=O)C(C)C(=O)Nc1ccc2oc(C3CC3)nc2c1 (centres undefined),-8.387

row,SMILES,Percent Effect [%]
1,COCCCn1cnnc1CNC(=O)c1[nH]c2c(C)cc(C)cc2c1C,0.2132
2,CCCS(=O)(=O)N1CCC(c2ccc(OC)cc2)CC1,-3.773
3,CN1CC(=O)N(c2ccsc2)CC12CCN(S(C)(=O)=O)C2.O=C(O)C(F)(F)F (centres undefined),-22.3
4,Cl.c1cnc(Nc2cncc(C3CCCN3)n2)cn1 (centres undefined),154.6
5,Cc1ncsc1C(=O)NCCn1nc2ccccn2c1=O,-10.37
6,COCCNC(=O)Nc1ccc(-n2cncn2)c(F)c1,-15.63
7,Cc1nc(CN2CC(CO)Oc3ccccc32)sc1C (centres undefined),-1.227
8,CC[C@H]1CN(S(C)(=O)=O)CC[C@H]1CC(=O)NCCOC,0.9239
9,Cc1ccc(C(CNC(=O)NCc2cc[nH]n2)N2CCOCC2)o1 (centres undefined),-7.152
10,COC(=O)N1CCc2ccccc2C1C(=O)NCc1nc(C)no1 (centres undefined),2.573
11,CC(C)c1cc(NC(=O)c2ccc([S+]([O-])C(C)C)cc2)[nH]n1 (centres undefined),112.1
12,O=C(NCc1cccc(F)c1)Nc1ccn(CCN2CCOCC2)n1,-19.73
13,CC1CCN(C(=O)c2cccc(CN3CCOCC3)c2)CC1,117.9
14,O=C(c1cccnc1SCc1ccccc1)N1CC[C@@H](O)C1,159.2
15,O=C(CCOc1ccccc1)NS(=O)(=O)Cc1ccccc1,-5.15
16,C/C=C(\C)CN1C[C@H](c2cccc(OC)c2)[C@@H](N)C1,1.044
17,CN1CCCC1CCn1ccnc1-c1nc(-c2ccccc2)no1 (centres undefined),-1.363
18,CCc1nnc2n1CCN(Cc1ccc3c(c1)OCCO3)C2,1.979
19,Cc1nc(C(=O)N2CCC(c3nccn3Cc3ccncc3)CC2)cs1,-0.8492
20,CCOc1ccc(CN2CCNC(C(=O)NC3CC3)C2)cc1CO (centres undefined),-28.15
21,Cn1ccnc1CN1C[C@H](N2CCOCC2)[C@@H]2OCCC[C@@H]21.O=C(O)C(F)(F)F.O=C(O)C(F)(F)F.O=C(O)C(F)(F)F,-9.409
22,Nc1nccnc1C1CN(Cc2ccc(OCC(=O)O)cc2)CCO1 (centres undefined),171.8
23,Cc1cnc(CN2CCCC(c3cc(C(N)=O)[nH]n3)C2)o1 (centres undefined),1.908

row,SMILES,Percent Effect [%]
1,CC(C)(C)C(O)CN1CCN(CC(=O)NC(C2CC2)C2CC2)CC1 (centres undefined),12.33
2,CN1C[C@@H](COCC2CC2)[C@H]2CCN(Cc3ccco3)CC[C@H]2C1=O.O=C(O)C(F)(F)F,-15.86
3,CC(=O)N1N=C(c2ccccc2)OC1C(=O)NCCc1cccc(Cl)c1 (centres undefined),1.222
4,CN(CC(=O)N1CC(C)(C)[C@@](C)(O)C1)Cc1ccncc1,-6.458
5,Cc1ccc(NC(=O)c2n[nH]c(-n3cnnc3)n2)cc1C,9.368
6,CO[C@H]1COCCN(C(=O)c2ccno2)C1,-14.2
7,CC(C)Cn1cncc1CNC(=O)c1cccc(CC2CCNCC2)c1,4.276
8,CCC(CO)N(Cc1ccccc1C)Cc1ccccc1C(=O)O (centres undefined),-4.887
9,COCCN(Cc1ccco1)Cc1nc(-c2ccccc2)no1,2.564
10,CC(C)NC(=O)CCCn1cnc2ccccc2c1=O,103.3
11,CC(=O)N[C@@H]1CN(Cc2ccccc2-n2nc(C)cc2C)C[C@H]1C(C)C,5.074
12,CCc1nc2c(N3CCC4(CC3)CNC(=O)C4)ncnc2o1,4.745
13,Cc1cn2nc(N3CCCN(Cc4noc(C)n4)CC3)sc2n1,4.27
14,CCc1cnc(CN2CCOC(c3nc(C)n[nH]3)C2)o1 (centres undefined),-1.85
15,O=C1NCCCCC1SCc1coc(-c2ccccc2)n1 (centres undefined),-18.22
16,CC(C)Sc1ncccc1C(=O)NCc1ccoc1,124.5
17,Cc1ncsc1C(=O)OCCN1CCCCCC1=O,115.8
18,CN(C)C(=O)Cc1ccccc1NCc1noc(-c2ccccc2)n1,11.76
19,CCC(CC)(CNC(=O)c1cccn1Cc1cccnc1)N(C)C,-9.831
20,CC1(Cc2cccnc2)NCCc2[nH]cnc21 (centres undefined),0.4171
21,c1cncc(CN(CCCn2ccnc2)CC2CCOC2)c1 (centres undefined),114.4
22,Cc1ccccc1S(=O)(=O)NC(=O)CSc1ccc2c(c1)OCCO2,-12.34
23,Cc1cnc(C(=O)N2C[C@H](N3CCOCC3)[C@@H]3OCCC[C@@H]32)cn1,115.1
